IL-2 act = qHTS of IL-2 Activators | IL-2 activation reporter assay, cell-based qHTS; stimulated with anti-CD3/CD4/CD28 beads; in transgenic mouse T cells | AID 652025, 2013 | 360,000 tested, 0.065% active | activation, % (series mostly up to about 46 µM); in the data active = activation above about 50%; inconclusive = mostly about 30% to 49%
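Screening format: compound pinned onto unstimulated transgenic mouse T cells, 60 min incubation, then anti-CD3/anti-CD4/anti-CD28 bead stimulation for 18 hours at 37 degrees C, followed by EGFP and DsRed detection.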
uPA generation = qHTS for Inhibitors of Cell Surface uPA Generation; cell surface uPA generation assay, qHTS; Potency, µM (titrated, usually from 38.3 µM), actives largely listed as inhibitors; 330,000 tested, 0.31% active; AID 540303, 2011; active = well fitted inhibition curve with a large enough effect; inconclusive = small, poorly fitted or top-dose-only effect; inactive = no such curve, though single readings can be large or run the other way; tested in mouse RAW 264.7 cells; also: nearly all actives have a fitted effect of over 55% in size
p53 reactivator = qHTS assay for re-activators of p53 using a Luc reporter; H1299 p53-A138V BP100-luciferase reporter, luminescence, 24 h; Potency, µM (doses to about 92.2 µM), hits mostly activators; 320,000 tested, 0.063% active; AID 504706, 2011; also: nearly all actives have a fitted effect of over 45% in size
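p53-null H1299 cells stably carrying temperature-sensitive p53-A138V and a BP100-luciferase reporter were pinned with compounds (4-point, 1:5 series) and held 24 hrs at 37 deg C. Luminescence was read 10 min after detection reagent.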
BRCA1 expr act = qHTS Assay to Identify Small Molecule Activators of BRCA1 Expression; MCF7-BRCA1-FFLuc reporter, luminescence, 48 h; response scale: scaled: vehicle 0%, 10 µM genistein 100%; Potency, µM (titrated, usually from 46.1 µM), hits mostly activators; 380,000 tested, 1.1% active; also: nearly all actives have a fitted effect of over 80% in size
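MCF7-BRCA1-FFLuc cells, 2000/well in phenol-red-free MEM, attached 2 h then treated 48 h at 37 C. Luciferase luminescence read 15 min after reagent; normalized to genistein maximum activation (10microM) and DMSO, concentration-response fitted.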
TCR act = Activators of T cell receptors: qHTS campaign; primary human leukocytes, anti-CD3, IL-2 HTRF, 48 h; Potency, µM (highest dose often 9.22 µM), usual class: activators; 330,000 tested, under 10 active
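Using a-CD3 beads without co-stimulation, primary human leukocytes were exposed to compounds for 48 hr. An HTRF IL-2 kit measured the cytokine, with europium-to-d2 energy transfer producing emission at 665nm upon 320nm excitation.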
A number is an active result; i = inactive; ? = inconclusive; nt = no result shown. A selection: hits, their analogues and other compounds. The true share with any hit is near 1.4%. Unless noted, calls follow the shape of the dose curve; as a rule, active = well fitted curve in the direction sought with a large enough effect; inconclusive = small, poorly fitted or top-dose-only effect, or another doubt; inactive = no such curve, though single readings can be large; an effect the other way counts as inactive or inconclusive.

SMILES | IL-2 act | uPA generation | p53 reactivator | BRCA1 expr act | TCR act
c1ccc(CNc2ncnc3c2cnn3-c2ccccc2)cc1 | i | i | i | i | i
COc1ccc(OCc2cc(C(=O)N(C)Cc3cc(C)no3)no2)c(Cl)c1 | i | i | ? | 4µM | i
CCC(=O)N1CCC(c2ccc(OC)cc2)=N1 | i | i | ? | 11.2µM | i
CC(C)(C)c1ccc(/C=N/NC(=O)C2CCCC2)cc1 | i | i | ? | 5.62µM | i
COc1ccccc1CNC(=O)c1cc(S(=O)(=O)N2CCCCCC2)cn1C | nt | nt | nt | i | nt
COc1cc(C(=O)/C=C/c2cccnc2)c([N+](=O)[O-])cc1OC | i | 8.91µM | i | i | i
CC1CCN(C(=O)CN(Cc2ccc(Cl)cc2)S(C)(=O)=O)CC1 | i | i | nt | i | i
CC(NC(=O)c1cc(COc2ccc(-n3cncn3)cc2)on1)c1ccc(F)cc1 (centres undefined) | i | nt | nt | 13µM | nt
Cc1ccc(Cn2nc(C)cc2C(=O)Nc2ccc(Cl)cc2)cc1 | i | i | i | i | i
CCc1cccc(NC(=O)CSC2=Nc3ccccc3N=C(c3ccc(F)cc3)C2)c1 | nt | nt | nt | i | nt
Cc1ccc(C)c(C(=O)CSc2nc3cc(C(=O)NC4CCCC4)ccc3c(=O)n2CC2CCCO2)c1 (centres undefined) | nt | nt | nt | i | nt
O=C(CSC1=NCCS1)N1CCOCC1 | i | i | ? | i | i
O=C(NCc1ccc(F)cc1)c1c(O)nc2ccccn2c1=O | nt | nt | nt | i | nt
CCOc1ccc(NC(=O)CCc2c(C)nn(-c3ccc(N4CCCCC4)nn3)c2C)cc1 | i | i | ? | 11µM | i
Cn1cnnc1SCC(=O)Nc1ccc2nc(SCc3ccccc3F)sc2c1 | i | i | ? | 3.98µM | i
CC1(C)OC(=O)C2(Cc3ccc(Br)cc3N3CCCCC32)C(=O)O1 (centres undefined) | nt | nt | nt | i | nt
COc1ccc2c(c1)C(=O)CC2 | nt | nt | nt | i | nt
CC(C)c1ccc(Nc2nc(CC(=O)O)cs2)cc1 | i | i | ? | 5.01µM | i
CCN(c1ccccc1)c1ncnc2c1cnn2-c1ccccc1 | i | i | ? | 5µM | i
CNC[C@H](CC1CCCCC1)NC[C@H](CO)NCC1(c2ccccc2)CC1 | i | i | nt | i | i
COc1ccc(C(=O)NCC(=O)OCC(=O)c2ccc3ccccc3c2)cc1 | nt | nt | nt | i | nt
O=C(/C=C(\O)c1ccccc1)C(=O)NNC(=O)c1ccccc1 | i | i | i | 13µM | i
CC(SC1=NS(=O)(=O)c2ccccc21)C(=O)O (centres undefined) | nt | nt | nt | i | nt
C/C(=N\NC(=O)c1cc2c(s1)CCC(C)C2)c1ccncc1 (centres undefined) | i | i | i | i | i
Cc1ccc(C(=O)Cc2cc3ccccc3oc2=O)c(C)c1 | i | i | ? | 3.98µM | i
SMILES | IL-2 act | uPA generation | p53 reactivator | BRCA1 expr act | TCR act
COc1ccc(Cn2nnnc2C(c2ccccc2)N2CCN(c3ccccc3)CC2)cc1 (centres undefined) | nt | nt | nt | i | nt
Clc1ccc(OCc2noc(-c3ccsc3)n2)c(Cl)c1 | i | i | ? | 3.55µM | i
O=C1S/C(=C\C=C\c2ccco2)C(=O)N1c1ccccc1 | i | i | ? | 3.55µM | i
COCCN=C1NN=C(c2ccc(C)c([N+](=O)[O-])c2)CS1 | i | i | ? | 3.2µM | i
CC1Cc2ccccc2N1C(=O)COc1ccc2c(c1)OCO2 (centres undefined) | i | i | i | 3.2µM | i
CC(C)C(=O)Nc1nnc(CCc2ccccc2)s1 | i | i | i | i | i
O=C(Cn1cc(C(=O)c2ccccc2)c(=O)c2cc3c(cc21)OCCO3)Nc1ccc(F)c(F)c1 | nt | nt | nt | i | nt
COc1ccccc1NC(=O)c1ccc([N+](=O)[O-])o1 | i | 10µM | nt | i | i
COc1ccc(C(=O)COc2ccc(F)cc2)c(O)c1 | i | i | i | 11µM | i
Cc1cccc(CSc2ccc(-c3ccco3)nn2)c1 | i | i | ? | ? | i

Screens (PubChem BioAssay)
